The list is not random: actives were taken first. Their share in the collection is about 22%.
cytoskel mod – modifiers of cytoskeleton assembly. inhibition, % at 2 µM. HUVEC TNFa F-actin phalloidin imaging, high content. AID 836. 0.18% of 91,000 active;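 active = inhibition above the batch mean plus 3 SD and confirmed as a hit by visual image inspection, cut at about 30% in these data, passing the limit was not always enough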
E-sel TNF inh – TNF alpha driven E-selectin expression inhibition; AID 1246; 0.71% of 120,000 active; HUVEC TNFa-induced E-selectin immunofluorescence, high content; inhibition, % at 2 µM;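 active = inhibition above the batch mean plus 3 SD, and confirmed as a hit on visual image review, cut at about 43% in these data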;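 also: 0% = TNF-stimulated DMSO wells and 100% = unstimulated control wells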
CYP2C9 act – CYP2C9 (human) activation. P11712. recombinant CYP2C9, luciferin-H conversion, luminescence; active compounds read high; factor 1 = untreated enzyme, 0 = blocked. activation factor at 5 µM. 1.4% of 96,000 active. AID 1024;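 active = activation factor of 2 or more for CYP2C9 at a 5 µM dose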;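 also: 0 = sulfaphenazole-blocked wells and 1 = vehicle-only wells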
CYP2C19 act – cytochrome P450 2C19 (human) activation; 96,000 tested, under 10 active; P33261; activation factor at 5 µM; recombinant CYP2C19, luciferin-H EGE luminescence; active compounds read high; 0 = fully inhibited enzyme, 1 = untreated enzyme;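 active = activation factor of at least 2 at 5 µM in the primary screen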;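 also: 0 = wells with 2.5 mM tranylcypromine and 1 = vehicle-only wells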
Target sequence (P33261 whole entry, looked up): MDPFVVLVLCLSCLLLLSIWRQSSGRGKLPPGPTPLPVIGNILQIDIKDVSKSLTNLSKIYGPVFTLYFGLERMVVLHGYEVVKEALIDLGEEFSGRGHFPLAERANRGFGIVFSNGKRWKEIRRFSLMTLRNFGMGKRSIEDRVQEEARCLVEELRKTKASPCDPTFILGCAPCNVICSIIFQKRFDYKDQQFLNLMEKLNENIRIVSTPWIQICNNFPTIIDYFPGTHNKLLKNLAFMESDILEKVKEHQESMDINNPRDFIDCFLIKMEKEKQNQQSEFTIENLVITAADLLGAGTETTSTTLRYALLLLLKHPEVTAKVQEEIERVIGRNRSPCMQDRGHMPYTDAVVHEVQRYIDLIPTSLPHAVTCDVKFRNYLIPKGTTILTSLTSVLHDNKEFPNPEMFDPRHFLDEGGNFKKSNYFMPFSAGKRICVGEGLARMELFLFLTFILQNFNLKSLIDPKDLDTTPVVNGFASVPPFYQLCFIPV
CYP2C19 inhib – inhibitors of human CYP2C19; P33261; 21% of 96,000 active; inhibition, % at 5 µM; CYP2C19 Supersomes, luciferin-H EGE luminescence, 30 min;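 active = CYP2C19 inhibition above a set limit at 5 µM in the primary screen, cut at about 50% in these data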;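 also: plate controls were negative control wells for no effect and 2.5 mM tranylcypromine positive control for full effect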
CYP2C9 inh – blocks human cytochrome P450 2C9; CYP2C9 Supersomes, luciferin-H conversion, luminescence; AID 777; 20% of 96,000 active; inhibition, % at 5 µM;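 active = blocking of liver enzyme CYP2C9 beyond about 50% at 5 µM, limit read from the data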
* = called active by the depositor; x = no result shown.

SMILES	cytoskel mod	E-sel TNF inh	CYP2C9 act	CYP2C19 act	CYP2C19 inhib	CYP2C9 inh
COC(=O)C(CCSC)NC(=O)C12CC3CC(CC(C3)C1)C2 (stereo not given)	-12	-4	1.2	1.1	-6	-17
O=C(Oc1ccc(-c2cnc3ccccc3n2)cc1)c1ccc(Br)o1	-2	-7	0.8	0.4	58*	20
COc1cccc(NC(=O)N2CCCC2C(=O)Nc2ccc3c(c2)OCO3)c1 (stereo not given)	x	-17	x	x	x	x
CCOc1ccc(/C=C/C(=O)Nc2ccccc2C(F)(F)F)cc1	x	9	x	x	x	x
CCc1ccc(NC2CC(=O)N(CCc3ccc(OC)c(OC)c3)C2=O)cc1 (stereo not given)	x	-12	x	x	x	x
CCn1c(COc2ccccc2)nnc1SCC(=O)Nc1cc(C)ccc1OC	-10	11	2.1*	0.5	46	-108
c1ccc(-c2oc3ncnc(NCCCN4CCOCC4)c3c2-c2ccccc2)cc1	-27	16	0.1	0.1	90*	94*
CC(C)C(NC=C1C(=O)OC(C)(C)OC1=O)C(=O)O (stereo not given)	1	17	0.3	1	2	65*
CC(=O)c1cc(CN2C(=O)c3ccccc3C2=O)cs1	x	-10	0.8	0	96*	20
COCCn1c(SCC(=O)Nc2ccc(Cl)c(S(=O)(=O)N(C)C)c2)nc2ccccc21	26	-20	0.1	0.7	27	87*
CC1CCN(C(=O)CCCOc2cc(=O)n(C)c3ccccc23)CC1	13	-10	1.3	0.5	50*	-27
CCOC(=O)C(C)c1ccc2cc(OC)ccc2c1 (stereo not given)	-6	-27	1.3	0.5	52*	-28
Cc1cc(C)n(-c2nc3ccccc3nc2N2CCN(C(=O)c3ccc(Cl)cc3)CC2)n1	18	-16	0.4	0.5	48	60*
Cc1ccc(CSCCNC(=O)c2ccc(C)cc2)cc1	x	-24	x	x	x	x
CCN(CC)S(=O)(=O)c1cccc2cccnc12	-5	9	4.8*	0.7	34	-379
O=C(N/N=C\c1cn[nH]c1-c1ccccc1)c1cccs1	x	19	x	x	x	x
CN1CCN(S(=O)(=O)c2ccc(NC(=O)c3cccs3)cc2)CC1	-21	-22	1.1	1.1	-14	-8
COc1ccc(S(=O)(=O)N2CCSC2c2ccccc2)cc1 (stereo not given)	6	-10	1.6	0	99*	-62
CC(C)(C)C1CCc2c(sc(NC(=O)C3CCCO3)c2C(N)=O)C1 (stereo not given)	-2	-14	0.9	1.1	-8	10
COc1ccc(NC(=O)c2cc(C3CC3)on2)c(OC)c1	x	-39	2.9*	1	-3	-189
CCCCSc1nnc([C@H](C)NC(=O)OC(C)(C)C)o1	x	-11	0.7	0.2	75*	33
CC(=O)Nc1ccc(S(=O)(=O)NCc2ccc3[nH]c(C)cc3c2)cc1	-5	6	0.2	0.6	44	85*
Cc1cc(C(=O)CN2C(=O)NC(c3ccccc3)(c3ccccc3)C2=O)c(C)n1Cc1ccco1	27	74*	0.4	0.8	16	62*
CCc1ccc(OCCCC(=O)Nc2nccs2)cc1	x	-28	x	x	x	x
CC(=O)Nc1ccc(N2CCN(C(C)=O)CC2)cc1	16	-4	1.1	1.1	-14	-8
SMILES	cytoskel mod	E-sel TNF inh	CYP2C9 act	CYP2C19 act	CYP2C19 inhib	CYP2C9 inh
CC(C)C(NC(=O)OCc1ccccc1)C(=O)NCC(=O)OC(C)(C)C (stereo not given)	-8	22	0.9	0.2	83*	14
CC1(C)COC(c2coc3ccccc3c2=O)OC1	x	34	x	x	x	x
CC(C)Sc1nc2ccccc2[nH]1	x	-15	x	x	x	x
CCOC(=O)CSc1cc(C(F)(F)F)nc(-c2ccccn2)n1	-9	43	1	1.1	-9	0
Cn1c(C(=O)NC2CCCC2)cc2c(=O)n(C)c3ccccc3c21	-13	-19	1	0.4	56*	5
Cc1ccc(OCCSCc2nc3ccccc3[nH]2)cc1	11	-4	0.4	0.4	59*	63*
COc1cnc(-c2ccccc2)nc1Oc1ccc(C(C)(C)C)cc1	16	-12	0.8	1.1	-6	20
N#Cc1ccccc1NC(=O)COC(=O)CCc1ccc(S(=O)(=O)N2CCCCC2)cc1	x	-13	x	x	x	x
O=C(Cc1cccc2ccccc12)N1CCCc2ccccc21	23	3	2.3*	0.6	43	-132
Cn1c(=O)c2c(SCc3ccccn3)nc(C3CC3)nc2n(C)c1=O	x	-25	0.8	0.9	6	17
CON/C=C(\C=Nc1ccccc1)c1ncc(C(F)(F)F)cc1Cl	-25	20	1.1	0.6	37	-14
Cc1ccc2nsnc2c1S(=O)(=O)N1CCN(C(=O)C2CCCO2)CC1 (stereo not given)	x	x	0.9	1	1	15
COc1ccccc1C(=O)n1nc(-c2ccco2)nc1N	9	-8	0.9	0.4	57*	11
COc1ccc(C(=O)c2oc3ccccc3c2N)cc1	14	-24	0.7	0.3	69*	28
CCOP(=O)(OCC)c1nc(/C=C/c2ccccc2)oc1NCc1ccc(OC)cc1	8	x	0.2	0	98*	78*
COc1cc(OC)cc(-c2cc3nc(C)c(CCC(=O)NC(C)CCc4ccco4)c(C)n3n2)c1 (stereo not given)	2	-2	0.5	0.5	50	46
COc1ccccc1OCc1ccc(C(=O)Nc2ccncc2)o1	-3	-6	0	0	100*	98*
COc1ccc(-c2cc(OC)c3c(C)oc(C)c3c(=O)c2)cc1OC	-12	51	0	0.2	85*	99*
CS(=O)(=O)N(CCc1ccccc1)CC(=O)N1CCN(c2ccccc2)CC1	5	1	0.9	0.8	20	8
CCOC(=O)c1c(NC(=O)c2ccco2)sc2c1CCCC2	x	-35	0.4	0.9	14	56*
COC(=O)c1cc(=O)n(CCc2ccc(OC)c(OC)c2)c(=Nc2ccc(F)c(Cl)c2)s1	7	x	0.2	0.4	57*	76*
CCOC(=O)c1cc(-c2ccccc2)nc2c1c(C)nn2-c1ccccn1	2	-17	1.2	1.1	-7	-22
CC(C)NS(=O)(=O)c1ccc(NC(=O)Cc2cccs2)cc1	x	5	x	x	x	x
O=C(CSc1nnc(COc2cccc3ccccc23)o1)N1c2ccccc2CCc2ccccc21	2	10	0.5	0.8	22	54*
Cc1ccc(NC(=O)c2ccc(NS(=O)(=O)c3c(C)noc3C)cc2)cc1C	7	-39	0.2	0.9	8	79*
Cc1nc2c(c(=O)n1Cc1ccccc1Cl)c1nc3ccccc3nc1n2Cc1ccco1	x	x	0.5	1	4	52*

Screening results: PubChem BioAssay, several laboratories
